Experimental data published in PubChem BioAssay (NCI).
Where “and” joins values, the source holds several entries; their conditions need not be identical. Identical values can stand only once. About 83,000 compounds went through this panel and 20% of them were active in at least one assay; those are over-represented in the sample as a whole.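 Cells were grown in 96-well plates and exposed to the test compound at a single concentration for 48 hours; results are reported as percent growth, with values below 10 considered active.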 Calls of active or inactive are those of the source.

Columns and labels:
Assay in all cases: NCI-60 one-dose screen, 48 h (100 = growth as untreated, 0 = no growth, -100 = all killed)
Details in all cases: 10 µM unless noted
DU-145 prostate = system: DU-145 prostate
K-562 leukemia = system: K-562 leukemia
MALME-3M melanoma = system: MALME-3M melanoma
MDA-MB-231 breast = system: MDA-MB-231 breast
RXF 393 renal = system: RXF 393 renal
SF-268 CNS = system: SF-268 CNS
SF-295 CNS = system: SF-295 CNS
SF-539 CNS = system: SF-539 CNS
UACC-257 melanoma = system: UACC-257 melanoma
M14 melanoma = system: M14 melanoma

| SMILES | growth (DU-145 prostate) | growth (K-562 leukemia) | growth (MALME-3M melanoma) | growth (MDA-MB-231 breast) | growth (RXF 393 renal) | growth (SF-268 CNS) | growth (SF-295 CNS) | growth (SF-539 CNS) | growth (UACC-257 melanoma) | growth (M14 melanoma) |
| --- | --- | --- | --- | --- | --- | --- | --- | --- | --- | --- |
| CC[C@H](C)[C@H](NC(=O)[C@H]1CCCCN1C)C(=O)N(C)[C@H](C[C@@H](OC(C)=O)c1nc(C(=O)NC23C4C5C2C2C3C4C52C(=O)OC)cs1)C(C)C (stereo partly drawn) | -7.13% (active) | 6.1% (active) | 56.9% (inactive) | 20.3% (inactive) | 34.2% (inactive) | 24.9% (inactive) | 6.06% (active) | -11.4% (active) | 46.4% (inactive) | 10.2% (inactive) |
| CCCCOCCOP(=O)(OCCOCCCC)OCCOCCCC | 115% (inactive) | 88.3% (inactive) | 111% (inactive) | 99% (inactive) | 100% (inactive) | 98.5% (inactive) | 103% (inactive) | 99.6% (inactive) | – | 106% (inactive) |
| CCCCCCCCCCCCCCCC[N+](C)(C)Cc1ccccc1 | 26.7% (inactive) and -40.3% (active) | 15% (inactive) and -22.5% (active) | -25% (active) and -55.5% (active) | -41.4% (active) and -70.1% (active) | 0.124% (active) | 0.106% (active) and -74.5% (active) | 20.6% (inactive) and -28.5% (active) | -61.2% (active) and -99.3% (active) | – | -45.6% (active) and -88.7% (active) |
| CC(=O)C(N)Cc1ccccc1 (stereo not drawn) | 99.3% (inactive) | 98.8% (inactive) | 105% (inactive) | 105% (inactive) | 101% (inactive) | 105% (inactive) | 102% (inactive) | 100% (inactive) | 73.3% (inactive) | 90.1% (inactive) |
| C[C@]12CCc3sc(Nc4ccc(F)cc4)nc3C1=CC[C@@H]1[C@@H]2CC[C@]2(C)C(=O)CC[C@@H]12 | 19.3% (inactive) | 5.92% (active) | 78.7% (inactive) | 84.4% (inactive) | 13.2% (inactive) | 69.3% (inactive) | 28.7% (inactive) | 54.4% (inactive) | 85.9% (inactive) | 90% (inactive) |
| CCCC(C)SP(=S)(SC(C)CCC)SC(C)CCC (stereo not drawn) | 108% (inactive) | 112% (inactive) | 87.6% (inactive) | 113% (inactive) | 95.5% (inactive) | 104% (inactive) | 101% (inactive) | 103% (inactive) | – | 94.4% (inactive) |
| COC(=O)[C@@H](C)C[C@H](Cc1ccccc1)NC(=O)c1cccc([C@@H](C[C@H](C(C)C)N(C)C(=O)[C@@H](NC(=O)[C@H]2CCCCN2C)C2CC2)OC(C)=O)n1 | 3.09% (active) | 6.15% (active) | 67.1% (inactive) | -20.4% (active) | 23.4% (inactive) | 18.6% (inactive) | 3.47% (active) | -15% (active) | 36.4% (inactive) | 1.47% (active) |
| O=C(O)C(F)F | 107% (inactive) | 92.4% (inactive) | 102% (inactive) | 98.9% (inactive) | 97.1% (inactive) | 98.9% (inactive) | 101% (inactive) | 97.1% (inactive) | – | 107% (inactive) |
| CC(C)CCC1C(=O)NC(=O)NC1=O | 109% (inactive) | 109% (inactive) | 88.9% (inactive) | 97.3% (inactive) | 117% (inactive) | 96.2% (inactive) | 98.4% (inactive) | – | 95.5% (inactive) | 99.9% (inactive) |
| C=CC[PH+](c1ccccc1)c1ccccc1.C=CC[PH+](c1ccccc1)c1ccccc1.[Pt+2].[S-]c1ncccn1.[S-]c1ncccn1 | 35.5% (inactive) | 5% (active) | -10.8% (active) | 7.07% (active) | -77.6% (active) | 87.4% (inactive) | 84.2% (inactive) | 60.2% (inactive) | 66.7% (inactive) | 1.19% (active) |
| O=C/C=C/c1ccco1 | 108% (inactive) | 88.8% (inactive) | 98.8% (inactive) | 99.4% (inactive) | 119% (inactive) | 102% (inactive) | 99.9% (inactive) | 100% (inactive) | – | 102% (inactive) |
| C[N+]1(CC#CC[N+]2(C)CCCC2)CCCC1 | 106% (inactive) | 106% (inactive) | 99% (inactive) | 102% (inactive) | 103% (inactive) | 95.9% (inactive) | 98.6% (inactive) | 105% (inactive) | 105% (inactive) | 103% (inactive) |
| CCN1C(=O)NC(=O)C(C)(N2C(=O)c3c(F)c(F)c(F)c(F)c3C2=O)C1=O (stereo not drawn) | 31.9% (inactive) | -71.2% (active) | -39.6% (active) | 9.99% (active) | -63.8% (active) | 5.09% (active) | 84.1% (inactive) | 18.6% (inactive) | 38.5% (inactive) | 24.4% (inactive) |
| O=[N+]([O-])c1c(Cl)cc(Cl)c([N+](=O)[O-])c1Cl | 81.3% (inactive) | 103% (inactive) | 175% (inactive) | 110% (inactive) | 131% (inactive) | 96% (inactive) | – | 110% (inactive) | 62.9% (inactive) | – |
| CCC1CCC(=O)O1 (stereo not drawn) | 112% (inactive) and 116% (inactive) | 110% (inactive) and 119% (inactive) | 98.2% (inactive) and 116% (inactive) | 106% (inactive) and 112% (inactive) | 101% (inactive) and 124% (inactive) | 106% (inactive) and 110% (inactive) | 119% (inactive) | 98.7% (inactive) and 106% (inactive) | 105% (inactive) | 107% (inactive) and 114% (inactive) |
| CCOC(=O)c1cncn1C(C)c1ccccc1 (stereo not drawn) | 120% (inactive) | 96.7% (inactive) | 109% (inactive) | 112% (inactive) | 103% (inactive) | 113% (inactive) | 104% (inactive) | 107% (inactive) | 103% (inactive) | 103% (inactive) |
| Cc1nnc([S-])o1.[Au+].c1ccc([PH+](c2ccccc2)c2ccccc2)cc1 | 62.4% (inactive) | 12.8% (inactive) | 48.1% (inactive) | 61.4% (inactive) | -53.8% (active) | 43.4% (inactive) | 92.1% (inactive) | 67.8% (inactive) | 27.9% (inactive) | 31.8% (inactive) |
| N#CCC(=O)c1ccccc1 | 98.5% (inactive) | 84.5% (inactive) | 102% (inactive) | 104% (inactive) | 108% (inactive) | 94.1% (inactive) | 101% (inactive) | 111% (inactive) | – | 111% (inactive) |
| C(=NC1CCCCC1)=NC1CCCCC1 | 107% (inactive) and 97.9% (inactive) | 97.8% (inactive) and 69% (inactive) | 108% (inactive) and 53.2% (inactive) | 97.2% (inactive) and 88.3% (inactive) | 109% (inactive) and 94.6% (inactive) | 108% (inactive) and 88.2% (inactive) | 87% (inactive) | 101% (inactive) and 97.7% (inactive) | 133% (inactive) and 44.3% (inactive) | 115% (inactive) and 87.1% (inactive) |
| CCCCn1c(=O)c(C(=O)NCc2ccccc2Cl)c(O)c2ccccc21 | 84.6% (inactive) | 42.3% (inactive) | 98% (inactive) | 88.7% (inactive) | 87.7% (inactive) | 80.8% (inactive) | 51.8% (inactive) | 97.4% (inactive) | 80.9% (inactive) | 59.4% (inactive) |
| N#CCc1ccc(CC#N)cc1 | 116% (inactive) | 95.5% (inactive) | 118% (inactive) | 96.7% (inactive) | 106% (inactive) | 105% (inactive) | 100% (inactive) | – | 89% (inactive) | 98.1% (inactive) |
| COc1ccc2c(c1)C1(C)CCN(C)CC(C1)C2O (stereo not drawn) | 104% (inactive) | 99.9% (inactive) | 93.3% (inactive) | 113% (inactive) | 97% (inactive) | 100% (inactive) | – | 97.2% (inactive) | 97% (inactive) | 98.1% (inactive) |
| COc1ccn(C)c(=O)c1C#N | 106% (inactive) | 105% (inactive) | 106% (inactive) | 90.7% (inactive) | 107% (inactive) | 94.3% (inactive) | 101% (inactive) | – | 87% (inactive) | 102% (inactive) |
| CCOP(=O)(OCC)C(=O)N(CC)CC | 107% (inactive) | 121% (inactive) | 108% (inactive) | 99.8% (inactive) | 101% (inactive) | 101% (inactive) | 98.8% (inactive) | 113% (inactive) | 88.4% (inactive) | 101% (inactive) |
| C[C@]12CCc3sc(Nc4ccc(O)cc4)nc3C1=CC[C@@H]1[C@@H]2CC[C@]2(C)C(=O)CC[C@@H]12 | 10.4% (inactive) | 10.8% (inactive) | 29.7% (inactive) | 35.3% (inactive) | -16.2% (active) | 58.3% (inactive) | 52.5% (inactive) | -3.84% (active) | 73.4% (inactive) | 58.1% (inactive) |
| O=C(O)c1ccccc1N(CCO)CCCl | 103% (inactive) | 100% (inactive) | 87.1% (inactive) | 112% (inactive) | 102% (inactive) | 103% (inactive) | 99.8% (inactive) | 84.6% (inactive) | 99% (inactive) | 96% (inactive) |
